# From PubChem
# MOR-DOR ag-1 = OPRM1-OPRD1 heterodimerization agonism | P35372+P41143 | cells, luminescence | activation, % at 9.3 µM | 0.3% of 340,000 active | AID 504326
# HTR5A ag ctr = counter-screen for OPRM1-OPRD1 agonists: human HTR5A agonism; HTR5A agonist assay, luminescence, cell-based; 0.61% of 340,000 active; P47898; activation, % at 9.3 µM; AID 504692; in the data active = activation mostly above about 9.5%, no sharp cut-off; inactive = mostly below about 7.6%
# Target sequence (P47898 whole entry, looked up): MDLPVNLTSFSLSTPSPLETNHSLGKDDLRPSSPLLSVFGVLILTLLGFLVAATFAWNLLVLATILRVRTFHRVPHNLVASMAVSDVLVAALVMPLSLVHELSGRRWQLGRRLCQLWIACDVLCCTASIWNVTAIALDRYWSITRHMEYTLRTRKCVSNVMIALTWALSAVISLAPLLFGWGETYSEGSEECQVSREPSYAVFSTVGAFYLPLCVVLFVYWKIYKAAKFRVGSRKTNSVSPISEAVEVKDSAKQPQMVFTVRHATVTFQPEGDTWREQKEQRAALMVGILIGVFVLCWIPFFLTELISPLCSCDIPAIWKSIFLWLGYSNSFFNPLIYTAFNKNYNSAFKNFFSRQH
# HTR5A inv ctr = HTR5A inverse agonism, opioid heterodimer counter-screen; P47898; HTR5A cell line, luminescence; inhibition, % at 9.3 µM; 0.083% of 340,000 active; in the data active = inhibition mostly above about 23%, no sharp cut-off; inactive = mostly below about 18%
# OPRM1-OPRD1 inv = inverse agonists of human mu-delta opioid receptor heterodimerization; cell-based MOR-DOR heterodimer luminescence, inverse agonism; 0.21% of 340,000 active; P35372+P41143; inhibition, % at 9.3 µM; in the data active = inhibition above about 22%, passing the limit was not always enough
# MOR-DOR ag-2 = opioid heterodimer agonism, HTR5A counter-screen; shares compounds with HTR5A ag ctr; U2OS counter-screen cells, complementation luminescence, 3 h; activation, % at 9.3 µM; 13% of 800 active; AID 504913
# HTR5A ag confirm = confirmation of human HTR5A agonists | shares compounds with HTR5A ag ctr | HTR5A agonist cell assay, luminescence | activation, % at 9.3 µM | 17% of 800 active | AID 504915; in the data active = activation above about 17%
# A number is an active result; n = inactive; x = no result given. Compounds with a hit are over-represented: about 1.1% of the library has one in this group of screens. Cut-off read from the data, not from the text of the source, unless noted: active = activation above about 18%; inactive = the rest.
SMILES,MOR-DOR ag-1,HTR5A ag ctr,HTR5A inv ctr,OPRM1-OPRD1 inv,MOR-DOR ag-2,HTR5A ag confirm
CCN(CC)c1ccc(C(=O)O)cc1,n,n,n,n,x,x
O=C(CN1CCCCC1)n1c2ccccc2c2ccccc21,n,24.1,n,n,n,n
NC(=O)c1cc([N+](=O)[O-])ccc1NCc1cnccn1,n,22,n,n,n,n
CCOc1ccc(-n2c(SCC(=O)Nc3ccc(CC)cc3)nc3n[nH]c(C)c3c2=N)cc1,n,17.4,n,n,n,n
Cc1ccc(NC2=Nc3ccccc3CC2)cc1,n,n,n,n,x,x
COC(=O)c1ccc(Cn2cc(Cl)cn2)cc1,n,23.9,n,n,n,n
COc1ccc(NC(=O)CON=CC(=O)Nc2ccc(C)cc2)c(OC)c1,n,n,n,n,x,x
c1ccc(CN2CCN(c3ncnc4c3[nH]c3ccccc34)CC2)cc1,n,n,n,n,x,x
CCOc1ccc(Br)cc1S(=O)(=O)NCCN1CCCC1,n,n,n,n,x,x
CC(=O)NC(c1ccc(C)cc1)c1cc(Cl)c2cccnc2c1O (stereo not given),n,n,n,n,x,x
CCCCCN(C(=O)CSc1n[nH]c(-c2ccc(C)cc2)n1)c1c(N)n(CCCC)c(=O)[nH]c1=O,n,n,n,n,x,x
Cc1nc(SCc2nc3ccc(C(=O)c4ccccc4)cc3[nH]2)c2oc3ccccc3c2n1,n,n,n,n,x,x
O=C(Cn1cnc2c(nnn2-c2ccccc2)c1=O)N1CCOCC1,n,27.7,n,n,n,n
CC(=O)Nc1ccc(NC(=O)c2cc([N+](=O)[O-])cc([N+](=O)[O-])c2)cc1,n,n,n,n,x,x
Cc1ccc(C(O)C(=O)c2ccco2)cc1 (stereo not given),n,n,n,n,x,x
COc1ccc(OCCC(=O)Nc2cc3c(cc2C(=O)O)OCCCO3)cc1,n,15,n,n,n,n
CC(C)(C)NC(=O)C(c1ccc(-c2ccccc2)cc1)N(C[C@H]1CC[C@@H]([C@@H]2CC[C@H](CO)O2)O1)C(=O)c1ccc(C(C)(C)C)cc1 (stereo not given in full),n,n,n,n,x,x
O=C(/C=C/c1cccc(F)c1)OCC(=O)N1CCc2ccccc21,n,18.1,n,n,n,n
COc1cccc(CNC(=O)COC(=O)CNC(=O)c2ccc(-c3ccccc3)cc2)c1,n,14.8,n,n,n,n
COc1ccccc1NC(=O)c1ccc(NC(=O)c2nc3nccc(C)n3n2)cc1,n,n,n,n,x,x
CC(=O)Nc1ccc(S(=O)(=O)N(C)CC(=O)Nc2nc3ccccc3[nH]2)cc1,n,n,n,n,x,x
COc1cc2cnc(-c3ccsc3)cc2cc1OC,n,22,n,n,n,n
CCOC(=O)c1ccc(Nc2nc(-c3cccnc3)nc3ccccc23)cc1,n,29,n,n,n,n
CCCNC(=O)COC(=O)c1c2c(nc3ccccc13)CCC2,n,n,n,n,x,x
NC(=O)NS(=O)(=O)Oc1ccccc1,n,n,n,n,x,x
SMILES,MOR-DOR ag-1,HTR5A ag ctr,HTR5A inv ctr,OPRM1-OPRD1 inv,MOR-DOR ag-2,HTR5A ag confirm
O=C(O/N=C(\c1ccccc1)c1ccccn1)c1cccc2ccccc12,n,39.2,n,n,133.2,n
COc1ccc(C)c2sc(N(CCN(C)C)C(=O)/C=C/c3cccs3)nc12,n,16,n,n,n,18
CC1=Nc2nc(N3CCCCCC3)c(C#N)c3c4c(nc(c23)N1)N(c1ccc2ccccc2c1)C(=O)C4,n,n,n,n,x,x
CCn1c(NC(=O)c2cccc(Cn3cc(Cl)cn3)c2)nc2ccccc21,n,20,n,n,n,n
Cc1ccc(S(=O)(=O)N(C)Cc2ccc(C(=O)NN=C(CC(C)C)CC(C)C)cc2)cc1,n,n,n,n,x,x
Cc1ccc(S(=O)(=O)CCC(=O)OCC(=O)N2c3ccccc3CC2C)cc1 (stereo not given),n,29.0,n,n,n,33.1
CN1CCN(CC(=O)n2c3c(c4ccccc42)CCCC3)CC1,n,n,n,n,x,x
CNC(=S)N1N=C(c2ccc(C)cc2)CC1c1ccc(Br)cc1 (stereo not given),n,18.0,n,n,n,n
COC(=O)c1c(C)[nH]c(C(=O)COC(=O)CCNS(=O)(=O)c2cccc(C(F)(F)F)c2)c1C,n,n,n,n,x,x
CC(=O)Nc1ccc(NC(=O)CCN2C(=O)c3ccccc3C2=O)cc1,n,n,n,n,x,x
